The record followed here is PubChem BioAssay AID1851 (National Center for Advancing Translational Sciences (NCATS), 2009).

Where “and” joins values, the source holds several entries; their conditions need not be identical. Equal values may be shown once. The campaign covered roughly 16,000 compounds. About 2,600 (16%) were called active. Not shown: some 20% with an inconclusive outcome. Calls come from the whole dose curve; as a rule, active = well fitted curve in the direction sought with a large enough effect; inconclusive = small, poorly fitted or top-dose-only effect, or effect the other way; inactive = no such curve, though single readings can be large or run the other way. Not all results are given here.
% is set by controls: 0 for no effect and ±100 for the full control effect.

The target of this experiment is Cytochrome P450 2D6 (Homo sapiens) (UniProt P10635). In words: Cytochrome panel assay with activity outcomes. Particulars: recombinant CYP, pro-luciferin dealkylation, luminescence, p450-cyp2d6; series mostly up to 57.1 µM; activity, negative = inhibition: at the top concentration.
Cytochrome P450 2D6 (Homo sapiens), sequence (P10635 whole entry, looked up): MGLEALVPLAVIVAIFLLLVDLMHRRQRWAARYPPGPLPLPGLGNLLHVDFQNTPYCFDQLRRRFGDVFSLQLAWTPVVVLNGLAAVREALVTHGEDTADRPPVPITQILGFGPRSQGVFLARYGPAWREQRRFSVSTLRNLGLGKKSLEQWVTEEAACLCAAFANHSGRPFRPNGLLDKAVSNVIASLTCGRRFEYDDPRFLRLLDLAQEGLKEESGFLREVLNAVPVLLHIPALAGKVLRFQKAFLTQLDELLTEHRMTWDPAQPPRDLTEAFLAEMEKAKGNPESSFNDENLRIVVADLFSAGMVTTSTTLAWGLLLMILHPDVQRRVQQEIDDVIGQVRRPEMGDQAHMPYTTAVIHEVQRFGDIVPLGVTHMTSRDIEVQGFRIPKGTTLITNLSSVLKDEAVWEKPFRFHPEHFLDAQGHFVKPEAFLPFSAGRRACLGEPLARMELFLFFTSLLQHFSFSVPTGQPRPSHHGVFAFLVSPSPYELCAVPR
For `CC(C)(C)c1ccc(OCC(=O)O)c(Cl)c1`, the activity, negative = inhibition was 12.8% [at 11.4 µM] (inactive). The same measure, in the same setting: the figure for `CS(=O)(=O)N1CCC2(CCN(Cc3nccs3)CC2)CC1` is 7.26% (inactive); for `Cc1cc(C)cc(C(=O)N(C)[C@H](Cc2ccc(-c3ccccc3)cc2)C(=O)N[C@@H](Cc2c[nH]c3ccccc23)C(=O)O)c1` it is -5.77% (inactive). On to `CC1Cc2ccccc2N1C(=O)CSc1nnnn1C(C)C` (centres undefined), for which the “activity, negative = inhibition” value was -0.323% (inactive). Take `COc1nc(/C(N)=N/O)nc(N2CCCCC2)n1`: the “activity, negative = inhibition” value was 0.0215% (inactive).

Regarding `CC[C@@H]1CC(=O)N(SC[C@H](N)C(=O)O)C1=O`, the activity, negative = inhibition was 7.85% [at 11.4 µM] (inactive).

For `O=C(Nc1ccccc1)N1CCSc2cc(Cl)ccc21`, the “activity, negative = inhibition” value was -11.2% (inactive). For `COc1ccc(C)cc1NC(=O)CN1CCN(S(=O)(=O)c2ccc(F)cc2)CC1`, the “activity, negative = inhibition” value was -21.5% (inactive).

As to `O=C(NCc1ccccc1)C(c1ccncc1)N(C(=O)c1csnn1)C1CC1` (centres undefined), the “activity, negative = inhibition” value is -26.9% (inactive). With `CCc1nnc(NC(=O)c2c(C)nn(-c3ccccc3)c2Cl)s1`, the “activity, negative = inhibition” value is -17.9% (inactive). Still for that read-out and setting: under `COc1ncc2nc(-c3cccs3)c(=O)n(CCC#N)c2n1` stands -8.94% (inactive).

Take `COc1cc(CNCc2ccccn2)ccc1OCc1ccc(Cl)cc1Cl`: the AC50 was 12.6 µM (active). Turning to `c1cncc(CNc2ncncc2-c2cccnc2)c1`, the “activity, negative = inhibition” value is -11.4% (inactive). On the same count and under the same terms, the figure for `COc1ccc(C(C(=O)NC2CCCC2)N(C(=O)c2snc(-c3ccc(F)cc3)c2N)c2ccccc2)cc1` (centres undefined) is 14.7% (inactive); for `COc1ccc2c(c1OC)C(=O)O[C@@H]2[C@H]1c2c(cc3c(c2OC)OCO3)CCN1C` it is 0.746% (inactive). On to `Cc1ccc(S(=O)(=O)NCCn2c(C)cc3ccccc32)cc1`, for which the AC50 is 8.91 µM (active).

`c1ccc(SCCc2ccncc2)cc1`: the AC50 was 2.82 µM (active) and 1.26 µM (active). With `Cc1ccc(C(=O)N/N=C\c2cccn2C)cn1`, the “activity, negative = inhibition” value was 23.5% (inactive). On the same count and under the same terms, under `O=c1c(-c2ccc(F)c(F)c2)nc2cncnc2n1Cc1ccccc1Cl` stands -12.1% (inactive).

As to `O=C(Nc1nccs1)C1Cc2ccccc2CN1S(=O)(=O)c1ccc(F)cc1` (centres undefined), the AC50 is 12.6 µM (active). On the same count and under the same terms, under `CSc1nc(N)nc(SCC(=O)Nc2ccc(Cl)cc2)c1C#N` stands 2.24 µM (active). With `Cn1cc(-c2nc3cnc(Oc4ccccc4)nc3n(Cc3cccs3)c2=O)c2ccccc21`, the “activity, negative = inhibition” value was 7.6% (inactive).

Turning to `C=CCn1c(Cc2c[nH]c3ccccc23)nnc1SCC(=O)NCc1ccccc1`, the AC50 is 15.8 µM (active).

As to `Cc1ccc(N=Nc2c(N)[nH]n3c(=O)c4c(nc23)CCCC4)cc1`, the “activity, negative = inhibition” value was -22% (inactive). As to `NCC[C@H](N)C(=O)O`, the activity, negative = inhibition was 6.66% [at 11.4 µM] (inactive). Regarding `COc1ccc(-n2c(=O)cnc3cnc(N(C)C)nc32)cc1`, the “activity, negative = inhibition” value was 3.84% (inactive). With `Cc1ccc2nc(SCC(=O)Nc3nnc(SCC(N)=O)s3)[nH]c2c1`, the “activity, negative = inhibition” value is -2.41% (inactive). Turning to `Cc1ccccc1-c1cncnc1NCc1ccccc1`, the AC50 is 12.6 µM (active).

`C[N+]1(CCOc2ccc([N+](=O)[O-])cc2)CCOCC1`: the “activity, negative = inhibition” value was -9.46% (inactive). As for `CN1CCN(CC(O)c2ccccc2)CC1` (centres undefined), the “activity, negative = inhibition” value was 0.505% (inactive). Same read-out and setting: the figure for `Cc1onc(-c2c(F)cccc2Cl)c1C(=O)N[C@@H]1C(=O)N2[C@H]1SC(C)(C)[C@H]2C(=O)O` is 16.2% [at 11.4 µM] (inactive). As for `c1cc(NNc2cccc(-c3nn[nH]n3)c2)cc(-c2nn[nH]n2)c1`, the “activity, negative = inhibition” value was 16.4% [at 11.4 µM] (inactive). In the case of `CCOC(=O)c1cc2c(C)n(-c3ccc(C)cc3)c(C)c2ccc1=O`, the “activity, negative = inhibition” value was -13.2% (inactive). For `Cn1c(=O)c2c(ncn2CC(COCc2ccccc2Cl)OCc2ccccc2Cl)n(C)c1=O` (centres undefined), the AC50 (commonly the concentration at which the activity in the assay is half-maximal) is 15.8 µM (active).

Take `CC(C)Nc1nc(NC(C)(C)C)nc(Oc2ccc(=O)n(-c3ccccc3)n2)n1`: the “activity, negative = inhibition” value is -18.2% (inactive).

Take `COc1ccc(O[C@H]2C=C[C@@H](c3ccccc3)O[C@H]2COC(=O)CC/C(C)=N\O[C@@H](C)c2cc(-c3c(C)cc(C)cc3C)no2)cc1`: the activity, negative = inhibition is -7.29% [at 11.4 µM] (inactive). Same read-out and setting: the figure for `O=C(NC(C(=O)c1ccccc1)n1cnccc1=O)c1ccccc1` (centres undefined) is -12.4% (inactive); for `Cc1cc(C)cc(C(=O)N(NC(=O)Nc2ccc(Cl)cc2)C(C)(C)C)c1` it is -12.7% (inactive).

With `Cc1cc(SCC(=O)c2ccccc2)nc(SCC(=O)c2ccccc2)n1`, the “activity, negative = inhibition” value is 7.93% (inactive). On to `COc1ccc(NC(=S)N(CCc2nc3cc(C)c(C)cc3[nH]2)Cc2cccnc2)cc1`, for which the AC50 was 11.2 µM (active).

Turning to `CCn1c2ccccc2c2nnc(NCCCO)nc21`, the activity, negative = inhibition is 3.89% [at 11.4 µM] (inactive). As to `CCOC(=O)c1sc(NC(C)=O)nc1-c1ccccc1`, the “activity, negative = inhibition” value is -5.02% (inactive). As to `Cc1cc(Oc2ccc(-c3ccccc3)cc2)nc(N2CCOCC2)n1`, the “activity, negative = inhibition” value is -22.5% (inactive).

Regarding `O=c1c(-c2cc(F)cc(F)c2)nc2cncnc2n1C1CC1`, the “activity, negative = inhibition” value is -7.27% (inactive). Turning to `O=C(O)[C@H](CCc1ccccc1)N1C(=O)c2ccccc2C1=O`, the activity, negative = inhibition is 15.2% [at 11.4 µM] (inactive). On the same count and under the same terms, the figure for `CSc1nnnc2ccccc12` is 0.441% [at 11.4 µM] (inactive). `CCC[C@@H]1C[C@@]1(CCC)C(NC(=O)OCc1ccccc1)c1ccc(-c2ccccc2)cc1` (some centres undefined): the AC50 was 7.94 µM (active).

As for `COC(=O)[C@@]1(Cc2ccc(F)cc2)[C@H]2c3cc(C(=O)N4CCCC4)n(CCc4c[nH]c5ccccc45)c3C[C@H]2CN1C(=O)c1ccccc1`, the “activity, negative = inhibition” value is 6.26% (inactive). On to `CCN(CC)S(=O)(=O)c1cc(C(=O)Nc2ccccc2C(=O)O)ccc1OC`, for which the “activity, negative = inhibition” value is 0.338% (inactive).
